# Reference: article PMC4081100, “A DNA-binding-site landscape and regulatory network analysis for NAC transcription factors in Arabidopsis thaliana”
# What was measured:
# Assay in all cases: universal protein binding microarray (PBM); transcription factors of Arabidopsis thaliana; high values mean tight binding
# [1] = molecular target: T1, GST-ANAC019 NAC domain (Arabidopsis thaliana, UniProt Q9C932 14-162); details: protein: recombinant; tags: GST; chain copies: 2; dsDNA, one strand shown
# T1 sequence: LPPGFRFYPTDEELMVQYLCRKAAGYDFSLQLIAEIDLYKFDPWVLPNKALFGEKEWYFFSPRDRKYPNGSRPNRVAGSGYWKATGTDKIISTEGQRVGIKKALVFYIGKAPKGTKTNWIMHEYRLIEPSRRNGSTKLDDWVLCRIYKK
# How it was run: (§1)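 Cells were induced to make GST-tagged NAC-domain, full-length or DNA-binding-domain proteins, and zinc acetate was added for zinc-finger proteins. These proteins were purified on glutathione–Sepharose 4B, quantified by A280 or anti-GST western blot, and applied in duplicate at 200 to 500 nM final to custom all-10-mer Agilent 4 × 180K arrays that primer extension had made double-stranded. Binding is given as the normalised enrichment score (E-score) for scored gapped and ungapped 8-mers.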
# [2] = molecular target: T2, GST-ANAC055(1-171) (Arabidopsis thaliana, UniProt Q9LDY8 1-171); details: protein: recombinant; tags: GST; chain copies: 2; dsDNA, one strand shown
# T2 sequence: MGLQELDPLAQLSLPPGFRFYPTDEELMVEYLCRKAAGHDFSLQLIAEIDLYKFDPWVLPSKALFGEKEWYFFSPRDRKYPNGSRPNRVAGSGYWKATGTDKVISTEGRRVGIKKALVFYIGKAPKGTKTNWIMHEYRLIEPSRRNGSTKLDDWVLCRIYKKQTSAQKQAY
# How it was run: as §1
# [3] = molecular target: T3, GST-ATAF1 NAC domain (Arabidopsis thaliana, UniProt Q39013 7-158); details: protein: recombinant; tags: GST; chain copies: 2; dsDNA, one strand shown
# T3 sequence: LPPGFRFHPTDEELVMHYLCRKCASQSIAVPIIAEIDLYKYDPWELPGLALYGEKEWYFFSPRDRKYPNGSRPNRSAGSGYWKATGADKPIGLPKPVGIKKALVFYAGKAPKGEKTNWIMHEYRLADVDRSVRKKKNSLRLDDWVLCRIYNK
# How it was run: as §1
# [4] = molecular target: T4, GST-ANAC092(1-285) full length (Arabidopsis thaliana, UniProt Q9FKA0 1-285); details: protein: recombinant; tags: GST; chain copies: 2; dsDNA, one strand shown
# T4 sequence: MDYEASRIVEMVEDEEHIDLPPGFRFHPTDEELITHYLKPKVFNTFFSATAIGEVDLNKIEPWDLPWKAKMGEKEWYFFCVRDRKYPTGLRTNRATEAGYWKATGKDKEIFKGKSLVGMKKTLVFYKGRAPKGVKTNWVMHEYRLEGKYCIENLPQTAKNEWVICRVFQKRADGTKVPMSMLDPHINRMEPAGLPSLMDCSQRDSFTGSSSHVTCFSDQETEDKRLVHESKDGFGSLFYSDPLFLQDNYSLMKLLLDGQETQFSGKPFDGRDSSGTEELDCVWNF
# How it was run: as §1
# [5] = molecular target: T5, GST-NTL8 NAC domain (Arabidopsis thaliana, UniProt Q9XIN7 14-156); details: protein: recombinant; tags: GST; chain copies: 2; dsDNA, one strand shown
# T5 sequence: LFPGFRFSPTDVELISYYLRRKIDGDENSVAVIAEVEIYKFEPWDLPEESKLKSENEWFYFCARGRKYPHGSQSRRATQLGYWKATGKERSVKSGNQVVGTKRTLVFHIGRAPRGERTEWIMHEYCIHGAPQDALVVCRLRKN
# How it was run: as §1
# [6] = molecular target: T6, GST-VND3 NAC domain (Arabidopsis thaliana, UniProt Q9FH59 12-162); details: protein: recombinant; tags: GST; chain copies: 2; dsDNA, one strand shown
# T6 sequence: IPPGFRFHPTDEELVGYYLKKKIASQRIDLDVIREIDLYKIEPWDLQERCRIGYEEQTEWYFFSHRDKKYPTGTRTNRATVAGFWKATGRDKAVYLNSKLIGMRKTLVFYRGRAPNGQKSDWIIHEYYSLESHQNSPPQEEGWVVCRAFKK
# How it was run: as §1
# [7] = molecular target: T7, GST-VND7 NAC domain (Arabidopsis thaliana, UniProt Q9C8W9 9-158); details: protein: recombinant; tags: GST; chain copies: 2; dsDNA, one strand shown
# T7 sequence: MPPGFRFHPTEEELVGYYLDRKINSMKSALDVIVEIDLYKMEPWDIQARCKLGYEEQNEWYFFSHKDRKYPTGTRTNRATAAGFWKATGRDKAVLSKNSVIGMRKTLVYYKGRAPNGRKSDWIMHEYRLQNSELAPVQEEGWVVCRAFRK
# How it was run: as §1
# [8] = molecular target: GST-WRKY1(266-371) (Arabidopsis thaliana, UniProt Q9SI37 266-371); details: protein: recombinant; tags: GST; dsDNA, one strand shown
# Chain of GST-WRKY1(266-371) (Q9SI37 266-371): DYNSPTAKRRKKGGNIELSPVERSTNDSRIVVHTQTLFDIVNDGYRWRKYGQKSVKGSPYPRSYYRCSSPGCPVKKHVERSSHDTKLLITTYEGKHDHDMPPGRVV
# How it was run: as §1
# [9] = molecular target: T8, GST-ANAC092(1-176) (Arabidopsis thaliana, UniProt Q9FKA0 1-176); details: protein: recombinant; tags: GST; chain copies: 2; dsDNA, one strand shown
# T8 sequence: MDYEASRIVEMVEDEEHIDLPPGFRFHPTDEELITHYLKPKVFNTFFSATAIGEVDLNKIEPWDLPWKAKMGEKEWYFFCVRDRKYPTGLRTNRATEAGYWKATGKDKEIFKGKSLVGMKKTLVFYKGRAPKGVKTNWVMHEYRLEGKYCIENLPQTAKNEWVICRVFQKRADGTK
# How it was run: as §1
# [10] = molecular target: T9, GST-NST2(1-184) (Arabidopsis thaliana, UniProt Q9M274 1-184); details: protein: recombinant; tags: GST; chain copies: 2; dsDNA, one strand shown
# T9 sequence: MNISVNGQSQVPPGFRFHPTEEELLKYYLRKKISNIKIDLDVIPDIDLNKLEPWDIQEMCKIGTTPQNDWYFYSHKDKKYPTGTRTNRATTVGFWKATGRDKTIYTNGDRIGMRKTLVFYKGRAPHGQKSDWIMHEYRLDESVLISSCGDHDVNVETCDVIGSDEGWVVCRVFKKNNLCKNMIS
# How it was run: as §1
# [11] = molecular target: GST-NTL6(1-168) (Arabidopsis thaliana, UniProt Q9SCK6 1-168); details: protein: recombinant; tags: GST; chain copies: 2; dsDNA, one strand shown
# Chain of GST-NTL6(1-168) (Q9SCK6 1-168): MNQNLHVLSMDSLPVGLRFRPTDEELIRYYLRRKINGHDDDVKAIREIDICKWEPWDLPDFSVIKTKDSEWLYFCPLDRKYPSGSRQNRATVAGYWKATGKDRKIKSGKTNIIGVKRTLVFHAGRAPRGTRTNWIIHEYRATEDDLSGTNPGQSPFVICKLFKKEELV
# How it was run: as §1
# [12] = molecular target: T10, GST-NAP(1-166) (Arabidopsis thaliana, UniProt O49255 1-166); details: protein: recombinant; tags: GST; chain copies: 2; dsDNA, one strand shown
# T10 sequence: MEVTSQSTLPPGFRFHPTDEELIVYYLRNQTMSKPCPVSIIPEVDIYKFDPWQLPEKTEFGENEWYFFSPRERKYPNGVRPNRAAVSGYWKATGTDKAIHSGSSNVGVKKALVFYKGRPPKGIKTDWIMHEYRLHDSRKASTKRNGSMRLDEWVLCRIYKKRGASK
# How it was run: as §1
sequence,measurement,setting,value
CTAGTCAA,binding signal,[1],0.0699 E-score
same,binding signal,[2],0.171 E-score
same,binding signal,[3],0.148 E-score
same,binding signal,[4],0.0883 E-score
same,binding signal,[5],0.0822 E-score
same,binding signal,[6],0.166 E-score
same,binding signal,[7],0.08 E-score
same,binding signal,[8],0.474 E-score
CTTGACCA,binding signal,[9],0.0818 E-score
same,binding signal,[1],0.0734 E-score
same,binding signal,[2],0.104 E-score
same,binding signal,[3],0.145 E-score
same,binding signal,[10],0.1 E-score
same,binding signal,[6],0.119 E-score
same,binding signal,[8],0.484 E-score
ATGGTCAA,binding signal,[11],0.05 E-score
same,binding signal,[2],0.0866 E-score
same,binding signal,[3],0.155 E-score
same,binding signal,[10],0.0826 E-score
same,binding signal,[6],0.138 E-score
same,binding signal,[8],0.485 E-score
AGTCGTGC,binding signal,[1],0.412 E-score
same,binding signal,[2],0.341 E-score
same,binding signal,[3],0.264 E-score
same,binding signal,[6],0.324 E-score
same,binding signal,[7],0.273 E-score
same,binding signal,[8],0.294 E-score
TGACTAAA,binding signal,[11],0.0547 E-score
same,binding signal,[1],0.0691 E-score
same,binding signal,[10],0.111 E-score
same,binding signal,[6],0.0682 E-score
same,binding signal,[7],0.0902 E-score
same,binding signal,[8],0.42 E-score
CACGGCTC,binding signal,[1],0.42 E-score
same,binding signal,[2],0.384 E-score
same,binding signal,[3],0.336 E-score
same,binding signal,[4],0.18 E-score
same,binding signal,[12],0.3 E-score
same,binding signal,[6],0.337 E-score
same,binding signal,[7],0.377 E-score
ATTGACTA,binding signal,[9],0.0863 E-score
same,binding signal,[2],0.18 E-score
same,binding signal,[3],0.259 E-score
same,binding signal,[4],0.153 E-score
same,binding signal,[12],0.0723 E-score
same,binding signal,[10],0.182 E-score
same,binding signal,[6],0.228 E-score
same,binding signal,[8],0.466 E-score
AGAGGTAA,binding signal,[9],0.145 E-score
same,binding signal,[11],0.237 E-score
same,binding signal,[1],0.0713 E-score
same,binding signal,[2],0.0996 E-score
same,binding signal,[3],0.106 E-score
same,binding signal,[12],0.0742 E-score
same,binding signal,[5],0.427 E-score
same,binding signal,[6],0.0836 E-score
AGCTTGAC,binding signal,[9],0.0728 E-score
same,binding signal,[1],0.0936 E-score
same,binding signal,[4],0.065 E-score
same,binding signal,[12],0.0572 E-score
same,binding signal,[7],0.099 E-score
same,binding signal,[8],0.447 E-score
AGGAAACT,binding signal,[9],0.174 E-score
same,binding signal,[11],0.227 E-score
same,binding signal,[2],0.0635 E-score
same,binding signal,[3],0.0874 E-score
same,binding signal,[4],0.186 E-score
same,binding signal,[12],0.0881 E-score
same,binding signal,[10],0.125 E-score
same,binding signal,[5],0.426 E-score
same,binding signal,[7],0.131 E-score
ATTCCCTC,binding signal,[11],0.115 E-score
same,binding signal,[1],0.0664 E-score
same,binding signal,[5],0.421 E-score
same,binding signal,[7],0.0536 E-score
CGGTCAAG,binding signal,[8],0.483 E-score
CATTTGAC,binding signal,[2],0.0579 E-score
same,binding signal,[3],0.0746 E-score
same,binding signal,[10],0.0611 E-score
same,binding signal,[6],0.105 E-score
same,binding signal,[8],0.462 E-score
AGAAAGTC,binding signal,[1],0.0754 E-score
same,binding signal,[2],0.0896 E-score
same,binding signal,[3],0.103 E-score
same,binding signal,[5],0.0673 E-score
same,binding signal,[6],0.0756 E-score
same,binding signal,[8],0.407 E-score
AAGGTCAG,binding signal,[3],0.0646 E-score
same,binding signal,[5],0.0579 E-score
same,binding signal,[6],0.0582 E-score
same,binding signal,[8],0.425 E-score
ATTTTGAC,binding signal,[3],0.15 E-score
same,binding signal,[4],0.0617 E-score
same,binding signal,[10],0.0826 E-score
same,binding signal,[6],0.101 E-score
same,binding signal,[8],0.461 E-score
GCGGGTCA,binding signal,[8],0.421 E-score
AATTTGAC,binding signal,[2],0.0892 E-score
same,binding signal,[3],0.237 E-score
same,binding signal,[6],0.0556 E-score
same,binding signal,[8],0.451 E-score
CATTGACC,binding signal,[8],0.491 E-score
ATTGACTG,binding signal,[11],0.071 E-score
same,binding signal,[3],0.0846 E-score
same,binding signal,[10],0.0623 E-score
same,binding signal,[5],0.0613 E-score
same,binding signal,[7],0.05 E-score
same,binding signal,[8],0.465 E-score
TAGGTCAA,binding signal,[2],0.077 E-score
same,binding signal,[3],0.145 E-score
same,binding signal,[6],0.0723 E-score
same,binding signal,[8],0.482 E-score
AGTCAACG,binding signal,[1],0.0747 E-score
same,binding signal,[4],0.0699 E-score
same,binding signal,[12],0.0565 E-score
same,binding signal,[10],0.114 E-score
same,binding signal,[6],0.115 E-score
same,binding signal,[8],0.494 E-score
CATTGACG,binding signal,[4],0.149 E-score
same,binding signal,[6],0.08 E-score
same,binding signal,[8],0.411 E-score
TATGGTCA,binding signal,[2],0.0561 E-score
same,binding signal,[6],0.0521 E-score
same,binding signal,[8],0.428 E-score
ATGTTGAC,binding signal,[3],0.0521 E-score
same,binding signal,[6],0.0635 E-score
same,binding signal,[8],0.474 E-score
AGTCTGAC,binding signal,[1],0.0699 E-score
same,binding signal,[2],0.0555 E-score
same,binding signal,[12],0.0965 E-score
same,binding signal,[7],0.0919 E-score
same,binding signal,[8],0.422 E-score
GTCAATAA,binding signal,[11],0.109 E-score
same,binding signal,[2],0.134 E-score
same,binding signal,[3],0.135 E-score
same,binding signal,[12],0.122 E-score
same,binding signal,[10],0.118 E-score
same,binding signal,[7],0.112 E-score
same,binding signal,[8],0.457 E-score
AAGTTGAC,binding signal,[2],0.0649 E-score
same,binding signal,[3],0.0834 E-score
same,binding signal,[7],0.0703 E-score
same,binding signal,[8],0.476 E-score
AAAAAGTC,binding signal,[1],0.0791 E-score
same,binding signal,[2],0.209 E-score
same,binding signal,[3],0.184 E-score
same,binding signal,[10],0.122 E-score
same,binding signal,[5],0.0525 E-score
same,binding signal,[6],0.0942 E-score
same,binding signal,[8],0.426 E-score
